Assay results reported in PubChem BioAssay (NCATS).
Inconclusive results are not listed. Activity calls are given as the source filed them. Calls come from the whole dose curve; as a rule, active = well fitted curve in the direction sought with a large enough effect; inconclusive = small, poorly fitted or top-dose-only effect, or another doubt; inactive = no such curve, though single readings can be large; an effect the other way counts as inactive or inconclusive.

Experiments:
[1] = qHTS of pediatric cancer cell lines to identify multiple opportunities for drug repurposing: Primary screen for U-2 OS cells (AID 1347096); note: nearly all actives have a fitted effect of over 50% in size; note: potency is the fitted concentration of half-maximal effect
Outline: (§1)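 Cells (500-1,000/well) in growth media were settled 5 h at 37 degrees C, then given compounds for 48 h. Viability was read as CellTiter-Glo luminescence. Primary runs used MIPE at 11 points (0.78 nM-46 µM) and NPC at 8 points (0.59 nM-46 µM); follow-ups used 11 points.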

[2] = qHTS of pediatric cancer cell lines to identify multiple opportunities for drug repurposing: Primary screen for Saos-2 cells (AID 1347097); note: nearly all actives have a fitted effect of over 40% in size; note: potency is the fitted concentration of half-maximal effect
Outline: (§2)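 Quantitative HTS format: each compound titrated (MIPE 11 points from 0.78 nM, NPC 8 points from 0.59 nM) onto cells plated 5 hours earlier. After 48 h at 37 degrees C, CellTiter-Glo luminescence was recorded.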

[3] = qHTS of pediatric cancer cell lines to identify multiple opportunities for drug repurposing: Primary screen for SK-N-SH cells (AID 1347098); note: nearly all actives have a fitted effect of over 65% in size; note: potency is the fitted concentration of half-maximal effect
Outline: (§3)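 Cells (500-1,000/well) rested 5 h, then received compounds for 48 h; metabolically active cells were measured by CellTiter-Glo luminescence. Final concentrations spanned up to 46 µM (MIPE, 11-point) or 0.59 nM-46 µM (NPC, 8-point) in primary screens, 11-point in follow-ups.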

[4] = qHTS of pediatric cancer cell lines to identify multiple opportunities for drug repurposing: Primary screen for NB1643 cells (AID 1347099); note: nearly all actives have a fitted effect of over 50% in size; note: potency is the fitted concentration of half-maximal effect
Outline: as §2

[5] = qHTS of pediatric cancer cell lines to identify multiple opportunities for drug repurposing: Primary screen for LAN-5 cells (AID 1347100); note: potency is the fitted concentration of half-maximal effect
Outline: as §1

[6] = qHTS of pediatric cancer cell lines to identify multiple opportunities for drug repurposing: Primary screen for BT-12 cells (AID 1347101); note: nearly all actives have a fitted effect of over 25% in size; note: potency is the fitted concentration of half-maximal effect
Outline: as §3

[7] = qHTS of pediatric cancer cell lines to identify multiple opportunities for drug repurposing: Primary screen for Rh18 cells (AID 1347102); note: nearly all actives have a fitted effect of over 65% in size; note: potency is the fitted concentration of half-maximal effect
Outline: as §1

[8] = qHTS of pediatric cancer cell lines to identify multiple opportunities for drug repurposing: Primary screen for OHS-50 cells (AID 1347103); note: nearly all actives have a fitted effect of over 40% in size; note: potency is the fitted concentration of half-maximal effect
Outline: as §3

[9] = qHTS of pediatric cancer cell lines to identify multiple opportunities for drug repurposing: Primary screen for MG 63 (6-TG R) cells (AID 1347105); note: nearly all actives have a fitted effect of over 50% in size; note: potency is the fitted concentration of half-maximal effect
Outline: as §2

[10] = qHTS of pediatric cancer cell lines to identify multiple opportunities for drug repurposing: Primary screen for control Hh wild type fibroblast cells (AID 1347106);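 note: series mostly up to about 46 µM; a drop in luminescence marks cytotoxicity and a rise apparent proliferation; nearly all actives have a fitted effect of over 55% in size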
Outline: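 Viability after 48 h compound treatment at 37C, 500-1,000 cells/well, read as ATP luminescence with CellTiter-Glo. Primary screens used 11-point (MIPE, 0.78 nM-46 µM) or 8-point (NPC, 0.59 nM-46 µM) final concentrations; follow-up screens used 11-point dilutions.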

[11] = qHTS of pediatric cancer cell lines to identify multiple opportunities for drug repurposing: Primary screen for Rh30 cells (AID 1347107); note: series mostly up to about 46 µM; nearly all actives have a fitted effect of over 75% in size
Outline: as §1

[12] = qHTS of pediatric cancer cell lines to identify multiple opportunities for drug repurposing: Primary screen for Rh41 cells (AID 1347108); note: nearly all actives have a fitted effect of over 70% in size; note: potency is the fitted concentration of half-maximal effect
Outline: as §2

[13] = qHTS of pediatric cancer cell lines to identify multiple opportunities for drug repurposing: Primary screen for RD cells (AID 1347104); note: nearly all actives have a fitted effect of over 55% in size; note: potency is the fitted concentration of half-maximal effect
Outline: as §2

[14] = qHTS of pediatric cancer cell lines to identify multiple opportunities for drug repurposing: Confirmatory screen for NB1643 cells (AID 1347109); note: potency is the fitted concentration of half-maximal effect; nearly all actives have a fitted effect of over 45% in size
Outline: as §1

[15] = qHTS of pediatric cancer cell lines to identify multiple opportunities for drug repurposing: Confirmatory screen for A673 cells (AID 1347110);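 note: potency is the fitted concentration of half-maximal effect; cells exposed to compound for 48 h before the viability read; nearly all actives have a fitted effect of over 65% in size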
Outline: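 Cells plated at 500-1,000/well were treated five hours later with multi-point dilutions up to 46 µM final. After two days, CellTiter-Glo was added and luminescence read.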

[16] = qHTS of pediatric cancer cell lines to identify multiple opportunities for drug repurposing: Confirmatory screen for SK-N-MC cells (AID 1347111);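 note: potency is the fitted concentration of half-maximal effect; cells exposed to compound for 48 h before the readout; nearly all actives have a fitted effect of over 70% in size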
Outline: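 Metabolically active cells were quantified by ATP-dependent luminescence (CellTiter-Glo, 15 min at room temperature) following 48 h treatment. Cells had been plated at 500-1,000 per well and settled for 5 h beforehand.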

[17] = qHTS of pediatric cancer cell lines to identify multiple opportunities for drug repurposing: Confirmatory screen for BT-12 cells (AID 1347112); note: potency is the fitted concentration of half-maximal effect; nearly all actives have a fitted effect of over 55% in size
Outline: as §1

[18] = qHTS of pediatric cancer cell lines to identify multiple opportunities for drug repurposing: Confirmatory screen for DAOY cells (AID 1347114); note: potency is the fitted concentration of half-maximal effect; nearly all actives have a fitted effect of over 65% in size
Outline: (§4)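 Viability measured as metabolically active cells via CellTiter-Glo luminescence following 48 hours of compound exposure, 11-point dilutions in confirmatory testing. 500-1,000 cells/well plated 5 hours before dosing; controls were DMSO and 2.3 µM bortezomib.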

[19] = qHTS of pediatric cancer cell lines to identify multiple opportunities for drug repurposing: Confirmatory screen for NB-EBc1 cells (AID 1347115);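 note: potency is the fitted concentration of half-maximal effect; cells exposed to compound for 48 h before the viability read; nearly all actives have a fitted effect of over 45% in size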
Outline: as §1

[20] = qHTS of pediatric cancer cell lines to identify multiple opportunities for drug repurposing: Confirmatory screen for SJ-GBM2 cells (AID 1347116); note: potency is the fitted concentration of half-maximal effect; nearly all actives have a fitted effect of over 60% in size
Outline: as §4

Measured: Potency

CC1=C(C(=O)O)N2C(=O)[C@@H](NC(=O)[C@H](N)c3ccccc3)[C@H]2SC1
not listed: [13] | [14] | [15] | [16] | [17] | [18] | [19] | [20]
inactive: all other assays above

COc1ccc(/C=N/NC(=O)c2ccncc2)cc1OC
inactive: [1] | [2] | [3] | [4] | [5] | [6] | [7] | [8] | [9] | [10] | [11]

CCc1cc(Cl)c(OC)c(C(=O)NC[C@@H]2CCCN2CC)c1O
inactive: [1] | [2] | [3] | [4] | [5] | [6] | [7] | [13] | [9] | [10] | [11]

CN1CCN(c2c(F)cc3c(=O)c(C(=O)O)cn4c3c2SCC4)CC1
not listed: [7] | [14] | [15] | [16] | [17] | [18] | [19] | [20]
inactive: all other assays above

CCC1NC(=O)c2cc(S(N)(=O)=O)c(Cl)cc2N1 (centres undefined)
inactive: [1] | [2] | [3] | [4] | [5] | [6] | [8] | [13] | [9] | [10] | [11]

Nc1ccc(S(=O)(=O)Nc2cnc3ccccc3n2)cc1
not listed: [7] | [14] | [15] | [16] | [17] | [18] | [19] | [20]
inactive: all other assays above

Cc1cc(NS(=O)(=O)c2ccc(N)cc2)nc(C)n1
inactive: [1] | [2] | [3] | [4] | [5] | [6] | [7] | [8] | [9] | [10] | [11]

CC(C)Nc1cccnc1N1CCN(C(=O)c2cc3cc(NS(C)(=O)=O)ccc3[nH]2)CC1
not listed: [8] | [14] | [15] | [16] | [17] | [18] | [19] | [20]
inactive: all other assays above

CCN(CC)CCOC(=O)C1(c2ccccc2)CCCC1
not listed: [7] | [14] | [15] | [16] | [17] | [18] | [19] | [20]
inactive: all other assays above

CCOc1ccc(NC(C)=O)cc1
not listed: [13] | [14] | [15] | [16] | [17] | [18] | [19] | [20]
inactive: all other assays above

Nc1ccc(S(=O)(=O)NCc2ccccc2)cc1
inactive: [1] | [2] | [3] | [4] | [5] | [6] | [7] | [8] | [9] | [10] | [11]

CC(C)Cn1cnc2c1c(=O)n(C)c(=O)n2C
inactive: [1] | [2] | [3] | [4] | [5] | [6] | [7] | [8] | [10] | [11] | [12]

Nc1ccc(C(=O)NCC(=O)O)cc1
inactive: [1] | [2] | [3] | [4] | [5] | [6] | [8] | [13] | [9] | [11] | [12]

CCCCNC(=O)NS(=O)(=O)c1ccc(N)cc1
not listed: [7] | [14] | [15] | [16] | [17] | [18] | [19] | [20]
inactive: all other assays above

CCN(CC)CCNC(=O)c1cc(Br)c(N)cc1OC
not listed: [7] | [14] | [15] | [16] | [17] | [18] | [19] | [20]
inactive: all other assays above

CC(=O)Oc1ccc(C)cc1
not listed: [7] | [14] | [15] | [16] | [17] | [18] | [19] | [20]
inactive: all other assays above

C[C@@]12C(=O)OC(=O)[C@]1(C)C1CCC2O1
active: [1] 3.35 µM | [2] 1.5 µM | [3] 3.44 µM | [4] 1.19 µM | [5] 2.66 µM | [6] 6.92 µM | [7] 1.88 µM | [8] 1.74 µM | [13] 4.73 µM | [9] 1.68 µM | [12] 2.66 µM | [14] 2.93 µM | [15] 7.37 µM | [16] 3.29 µM | [17] 8.27 µM | [18] 2.93 µM | [19] 5.22 µM | [20] 8.27 µM

COc1ccc2c(c1)c1c3n2CCN(C)C3=NCC1
inactive: [1] | [2] | [3] | [4] | [5] | [6] | [7] | [8] | [9] | [10] | [11]

CC(O)Cn1cnc2c1c(=O)n(C)c(=O)n2C (centres undefined)
not listed: [13] | [14] | [15] | [16] | [17] | [18] | [19] | [20]
inactive: all other assays above

CN1CCN(c2cc3c(cc2F)c(=O)c(C(=O)O)cn3-c2ccc(F)cc2)CC1
inactive: [1] | [2] | [3] | [4] | [5] | [6] | [8] | [9] | [10] | [11] | [12]

Cc1cccc(C)c1NC(=O)c1ccccc1C(=O)O
not listed: [13] | [14] | [15] | [16] | [17] | [18] | [19] | [20]
inactive: all other assays above
